Experimental data reported in the supplement of paper PMC6089552.
The campaign covered roughly 3,200 compounds. About 300 (9.4%) showed activity. The entries come from a sample that favours actives as a whole.

Tested on: A673/TR/shEF
Experiment: cell viability (LOESS-normalised, relative to median of negative controls) (log2 ratio); higher = more viable cells (less compound effect), active = hit call of the paper (over 3 MAD below the median)
Settings: treatment time: 72 h
How it was run: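 For three days, A673/TR/shEF Ewing sarcoma cells in 384-well plates (1,500 per well) were treated with library compounds at two or more concentrations or with DMSO controls, after doxycycline had been added or withheld 24 h beforehand to induce EWS-FLI1 shRNA knockdown. Viability was read by CellTiter-Glo luminescence on an Envision reader. The data were LOESS-corrected per plate, divided by the median of negative controls and log2-transformed.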

[1] = 0.103 µM, library screen: screen3, EWS-FLI1 expression: high (no doxycycline)
[2] = 0.103 µM, library screen: screen3, EWS-FLI1 expression: low (doxycycline-induced shRNA knockdown)
[3] = 0.308 µM, library screen: screen3, EWS-FLI1 expression: high (no doxycycline)
[4] = 0.308 µM, library screen: screen3, EWS-FLI1 expression: low (doxycycline-induced shRNA knockdown)
[5] = 0.926 µM, library screen: screen3, EWS-FLI1 expression: high (no doxycycline)
[6] = 0.926 µM, library screen: screen3, EWS-FLI1 expression: low (doxycycline-induced shRNA knockdown)
[7] = 2.8 µM, library screen: screen3, EWS-FLI1 expression: high (no doxycycline)
[8] = 2.8 µM, library screen: screen3, EWS-FLI1 expression: low (doxycycline-induced shRNA knockdown)
[9] = 8.3 µM, library screen: screen3, EWS-FLI1 expression: high (no doxycycline)
[10] = 8.3 µM, library screen: screen3, EWS-FLI1 expression: low (doxycycline-induced shRNA knockdown)
[11] = 25 µM, library screen: screen3, EWS-FLI1 expression: high (no doxycycline)
[12] = 25 µM, library screen: screen3, EWS-FLI1 expression: low (doxycycline-induced shRNA knockdown)
[13] = 0.25 µM, library screen: screen1, EWS-FLI1 expression: high (no doxycycline)
[14] = 0.25 µM, library screen: screen1, EWS-FLI1 expression: low (doxycycline-induced shRNA knockdown)
[15] = 2.5 µM, library screen: screen1, EWS-FLI1 expression: high (no doxycycline)
[16] = 2.5 µM, library screen: screen1, EWS-FLI1 expression: low (doxycycline-induced shRNA knockdown)

Measured: cell viability (log2)

Cc1ccc(NC(=O)c2ccc(CN3CCN(C)CC3)cc2)cc1Nc1nc(-c2cccnc2)cs1
inactive: [1] 0.122 | [2] 0.0762 | [3] 0.0521 | [4] 0.0956 | [5] 0.0749 | [6] 0.0933 | [7] 0.0638 | [8] 0.131 | [9] 0.061 | [10] 0.0802 | [12] 0.154
active: [11] -0.709

O=C(NCO)c1cccnc1
inactive: [14] 0.147 | [15] 0.255 | [16] 0.103
0.28: [13]

Cc1cn(-c2cc(NC(=O)c3ccc(C)c(Nc4nccc(-c5cccnc5)n4)c3)cc(C(F)(F)F)c2)cn1
inactive: [1] 0.0821 | [2] 0.114 | [3] 0.0305 | [4] 0.0807 | [5] 0.00582 | [6] 0.101 | [7] -0.0305 | [8] 0.116 | [9] 0.0184 | [10] 0.0705 | [11] -0.057 | [12] 0.0892

Nc1ccccc1NC(=O)c1ccc(CNc2nccc(-c3cccnc3)n2)cc1
inactive: [1] 0.0488 | [2] 0.158 | [3] 0.0583 | [4] 0.0629 | [5] -0.0966 | [6] 0.141 | [8] 0.00492
active: [7] -0.554 | [9] -1.39 | [10] -0.431 | [11] -3.23 | [12] -1.08

COc1ccc2c(c1)O[C@H]1c3ccc(O)cc3OC[C@@H]21
inactive: [13] 0.225 | [14] 0.129 | [15] 0.184 | [16] 0.206

CCOc1cccc(C(=O)c2ccc(O)c(O)c2O)c1
inactive: [13] 0.0703 | [14] 0.005 | [15] 0.0783 | [16] 0.0694

COc1ccc(CN2CCN(Cc3ccc([N+](=O)[O-])cc3)CC2)cc1OC
inactive: [13] 0.0472 | [14] 0.118 | [15] 0.097 | [16] 0.0942

Cc1c(O)c(C(=O)CC(C)C)c2oc3c(C(=O)CC(C)C)c(O)c(C)c(O)c3c2c1O
inactive: [13] 0.0407 | [14] 0.0843 | [15] 0.0935 | [16] 0.0892

CC=C(C)C(=O)OC1[C@@H]2C=C3C4CC(=O)O[C@@H](c5ccoc5)[C@]4(C)CCC3[C@@](C)(C2=O)[C@@H](C(O)C(=O)OC)C1(C)C (some centres not stated)
inactive: [13] 0.075 | [14] -0.00745 | [15] 0.149 | [16] 0.0968

CC(C)CCCC(C)C1CCC2C3CC=C4CC(=O)CCC4(C)C3CCC12C (configuration not stated)
inactive: [13] 0.0196 | [14] 0.0967 | [15] 0.0967 | [16] 0.133

CC(=O)O[C@H]1CC[C@@]2(C)C(C[C@@H](OC(C)=O)[C@@]3(C)C4=CC(=O)OC(c5ccoc5)[C@]4(C)CCC23)C1(C)C (some centres not stated)
inactive: [13] 0.121 | [14] 0.145 | [15] 0.126 | [16] 0.124

COc1cc2c(cc1-c1coc3c4c(c(OC)cc3c1=O)OC(C)(C)C=C4)OCO2
inactive: [13] 0.082 | [14] 0.0865 | [15] 0.173 | [16] 0.0953

COc1ccc(-c2c(OC)c3c(OC)c4c(cc3oc2=O)OC(C)(C)C=C4)cc1
inactive: [13] 0.0786 | [14] 0.00334 | [15] 0.211 | [16] 0.00828

CC(C)(O)[C@H]1CC[C@]2(C)[C@H]3CC[C@@H]4[C@@]5(C)CCCC(C)(C)[C@@H]5[C@@H](O)C[C@@]4(C)[C@]3(C)CC[C@@H]12
inactive: [13] 0.0136 | [14] 0.0775 | [15] 0.0306 | [16] 0.112

COc1cc(C(=O)N2CCOCC2)c([N+](=O)[O-])cc1OC
inactive: [13] 0.0993 | [14] 0.0316 | [15] 0.0928 | [16] -0.0159

COCCOC(=O)C1=C(C)NC2=C(C(=O)CCC2)C1c1ccc(C)s1 (configuration not stated)
inactive: [13] -0.0698 | [14] 0.0631 | [15] 0.0308 | [16] 0.207

NNCCc1ccccc1
inactive: [13] 0.0542 | [14] 0.11 | 0.25 µM, library screen: screen2, EWS-FLI1 expression: high (no doxycycline) 0.136 | 0.25 µM, library screen: screen2, EWS-FLI1 expression: low (doxycycline-induced shRNA knockdown) -0.0727 | [15] 0.2 | [16] 0.188
active: 2.5 µM, library screen: screen2, EWS-FLI1 expression: high (no doxycycline) -0.435 | 2.5 µM, library screen: screen2, EWS-FLI1 expression: low (doxycycline-induced shRNA knockdown) -0.392

CC(=O)O[C@@H]1C[C@H]2C(C)(C)C(=O)[C@@H]3O[C@@H]3[C@]2(C)[C@H]2CC[C@@]3(C)[C@H](c4ccoc4)OC(=O)[C@H]4O[C@]43[C@@]21C
inactive: [13] 0.0357 | [14] 0.0669 | [15] 0.155 | [16] 0.138

CC(=O)O[C@@H]1CC[C@@]2(C)C(C[C@@H](OC(C)=O)[C@@]3(C)C4=CC(=O)O[C@@H](c5ccoc5)[C@]4(C)CCC23)C1(C)C (some centres not stated)
inactive: [13] -0.00795 | [14] 0.0487 | [15] 0.121 | [16] 0.0464

NC(=O)NC(=O)Cc1ccccc1
inactive: [13] 0.103 | [14] 0.215 | [15] 0.184 | [16] 0.139

COC(=O)Nc1ccc(S(=O)(=O)N2C(C)CCCC2C)cc1 (configuration not stated)
inactive: [13] 0.0592 | [14] 0.103 | [15] 0.0767 | [16] 0.0829
